This is an account of results in PubChem BioAssay (NCATS).

For test [1], the target named is Lysosomal acid glucosylceramidase (Homo sapiens) (UniProt P04062). The test is described as follows: Glucocerebrosidase-p2 (AID 348; in the data active means potency below about 10 µM; further: potency means the concentration at half of the fitted maximal effect). Particulars: purified GBA, blue fluorogenic substrate, 40 min. The essentials: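 Normal human glucocerebrosidase (0.2 nM) with blue fluorogenic substrate (80 uM final) in citrate/phosphate pH 5.9 with 10mM sodium taurocholate, 0.01% tween-20; 40 min RT, NaOH/glycine stop; fluorescence Ex 365/Em 440; AC50 from a titration from 0.6 nM upwards.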

The nature of test [2]: AP1 Signaling Pathway (AID 357).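 Further: ME-180 reporter cells stimulated with EGF at its EC50 level; on the % scale 0 is the no-effect control and ±100 the full control effect.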 Particulars: ME-180 AP-1-bla reporter, EGF-induced, beta-lactamase ratio, 5 h; at 7.69 µM (top of the series) unless noted. The essentials: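 Beta-lactamase reporter under AP-1 response element, ME-180 background. Stimulus: EC50 EGF. Compound exposure 5 h, 37 °C. Detection: CCF4, 2.5 h RT, 460/530 nm. Values: AC50 from titration.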
Test [3] concerns the target Cytochrome P450 1A2 (Homo sapiens) (UniProt P05177). The experiment in a line: p450-cyp1a2 (AID 410; calls by dose curve; further: potency means the concentration at half of the fitted maximal effect). The settings on record: recombinant CYP1A2, luciferin-ME demethylation, luminescence; series mostly up to 57 µM. An outline of the steps: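 O-Demethylation of luciferin 6' methyl ether by human CYP1A2 is monitored as luciferase luminescence. Substrate sits at Km (100uM); enzyme is 20nM. Values are scaled to 57 uM furafylline as maximal inhibition.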

A short description of test [4]: NFAT Signaling Pathway (AID 444).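 Further: carbachol stimulus at about its EC50 of 1 µM final; on the % scale 0 is the no-effect control and ±100 the full control effect.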 The settings on record: Jurkat NFAT-bla M1, carbachol, beta-lactamase ratio, 5 h; at 7.69 µM (top of the series) unless noted. The essentials: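 Jurkat cells with NFAT-driven β-lactamase reporter and co-expressed M1 receptor, stimulated with carbachol (final 1 uM, ~EC50), compound titration, 5 h at 37 °C. CCF4 loaded 1 h at RT; 460/530 nm ratio gave %activity and AC50.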

Test [5] is described as follows: Stat Signaling Pathway (AID 446).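 Further: ME-180 cervical cancer cells given 40 pM IL-6 alongside compound; SIE-controlled beta-lactamase reporter measured as 460/530 nm FRET emission ratio; on the % scale 0 is the no-effect control and ±100 the full control effect.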 The settings on record: ME-180 SIE beta-lactamase reporter, IL-6 stimulated, 5 h; at 7.69 µM (top of the series) unless noted. An outline of the steps: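 FRET read-out (405 nm excitation, 460/530 nm emission) of a beta-lactamase reporter under a STAT-inducible element in ME-180 cervical carcinoma cells. Cells with compound receive 40 pM IL-6 for 5 h. Values are normalised to AC90 stimulation and AC90 JAK-inhibitor controls.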

In test [6] the target is Glucocorticoid receptor (Homo sapiens) (UniProt P04150). The test is described as follows: GR-EFC Redistribution (AID 451; calls by dose curve; further: potency means the concentration at half of the fitted maximal effect). The settings on record: CHO-K1 GR-EFC translocation, beta-gal luminescence, 2 h. An outline of the steps:
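CHO-K1 cells expressing nuclear EA and GR-ED fragments of b-gal; compounds titrated up to 46 uM final, 2 h at 37 C. GR nuclear translocation read as complemented b-gal luminescence after 1 h RT detection.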

Test [7] concerns the target Mitogen-activated protein kinase 10 (Mus musculus) (UniProt Q61831). The test is described as follows: JNK3 AlphaScreen Assay (AID 530).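 Further: kinase came from lysate of stimulated human HepG2 cells; signal reports phosphorylation of biotinylated GST-cJun 1-79 at Ser73 with 10 µM ATP; on the % scale 0 is the no-effect control and ±100 the full control effect.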 The settings on record: JNK3 lysate, c-Jun phosphorylation; series mostly up to 57.1 µM. An outline of the steps:
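Activity was read by AlphaScreen after JNK3-containing HepG2 lysate (cytokine pre-activated) phosphorylated biotinylated GST-cJun with 10 uM ATP at room temperature. Phospho-Ser73 cJun antibody with Protein-A acceptor beads provided detection.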

For test [8], the target named is 3',5'-cyclic-AMP phosphodiesterase 4B (Homo sapiens) (UniProt Q07343). The test is described as follows: qHTS Assay for Inhibitors of PDE-IV (AID 607; active means well fitted activation curve with a large enough effect in the main read-out, with a control signal flat, not every such curve was filed as active; further: % of control where 0% means no effect). The settings on record: HEK293 ACTOne CNG channel cells, membrane potential fluorescence; series mostly up to 22.9 µM. An outline of the steps: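 Cell-based read-out of cAMP via a modified cyclic nucleotide-gated channel and membrane potential dye (535/590 nm) in HEK293 cells expressing PDE4 endogenously. Compounds tested up to 22.9 uM final; 100 uM RO 20-1724 reference.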

In test [9] the target is Cytochrome P450 2C9 (Homo sapiens) (UniProt P11712). The experiment in a line: qHTS Assay for Inhibitors and Substrates of Cytochrome P450 2C9 (AID 883; active means well fitted curve in the direction sought with a large enough effect; an effect the other way counts as inactive or inconclusive; further: on the % scale 0 is the no-effect control and ±100 the full control effect; nearly all actives have a fitted effect of over 60% in size). Particulars: recombinant CYP2C9, luciferin-H luminescence, 60 min; series mostly up to 57.1 µM. An outline of the steps: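 10nM CYP2C9 + 100uM Luciferin-H (=KM), 25mM KPO4; cpd 10 min 37C; NADPH regen, 60 min 37C; stop/detect with P450 Glo-Buffer 20 min; luminescence. Norm. to 57uM sulphaphenazole as full inhibition.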
A general note: In qHTS, concentration-response curves come from the screen itself.

For test [10], the target named is Cytochrome P450 2C19 (Homo sapiens) (UniProt P33261). The experiment in a line: qHTS Assay for Inhibitors and Substrates of Cytochrome P450 2C19 (AID 899; active means well fitted curve in the direction sought with a large enough effect; an effect the other way counts as inactive or inconclusive; further: on the % scale 0 is the no-effect control and ±100 the full control effect; nearly all actives have a fitted effect of over 60% in size). The settings on record: recombinant CYP2C19, luciferin-H EGE luminescence; series mostly up to 57.1 µM. The essentials:
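Luminescent read-out of luciferin formed from Luciferin-H EGE (10uM, equal to KM). Enzyme 5nM in 50mM KPO4; compound added, 10 min at 37C, then NADPH regenerating system for 60 min at 37C. Full inhibition defined by 57uM ketoconazole.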

Test [11] is described as follows: qHTS Assay for Lipid Storage Modulators (AID 1519; calls by dose curve). Particulars: Drosophila S3 cells, BODIPY lipid droplet/cell ratio, laser cytometry, cells loaded with oleic acid; for activity change, negative = inhibition: at 57.5 µM (top of the series). An outline of the steps:
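Cells seeded at 5,000 per well were treated with compounds over a concentration series and loaded with oleic acid (400 uM, as added). Lipid droplet fluorescence (488 nm excitation, 500-530 nm channel) was read by laser-scanning cytometry and normalized to 20 uM Triacsin C.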

The nature of test [12]: Primary qHTS for small molecule stabilizers of the endoplasmic reticulum resident proteome: Secreted ER Calcium Modulated Protein (SERCaMP) assay (AID 1508630; active means well fitted curve in the direction sought with a large enough effect; an effect the other way counts as inactive or inconclusive; further: on the % scale 0 is the no-effect control and ±100 the full control effect). The settings on record: SH-SY5Y GLuc-SERCaMP (Gaussia luciferase released on ER calcium loss) secretion, thapsigargin, luminescence; series mostly up to 38.4 µM. An outline of the steps:
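The SH-SY5Y reporter protocol was run at 3 concentrations up to 38.3 uM (primary) or 11 concentrations (follow-up): 16 h compound, 100 nM thapsigargin for 4 h, then extracellular luciferase luminescence.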

Test [13] deals with Cytochrome P450 3A4 (Homo sapiens) (UniProt P08684). The experiment in a line: qHTS Assay for Inhibitors and Substrates of Cytochrome P450 3A4 (AID 884; active means well fitted curve in the direction sought with a large enough effect; an effect the other way counts as inactive or inconclusive; further: nearly all actives have a fitted effect of over 50% in size; further: potency means the concentration at half of the fitted maximal effect). Particulars: recombinant CYP3A4, Luciferin-PPXE luminescence; series mostly up to 57.1 µM. An outline of the steps: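 Luminescent readout of luciferin produced by CYP3A4 (20 nM) dealkylation of Luciferin-PPXE, 25 uM (its KM). NADPH-driven reaction ran 60 min at RT after 10 min compound preincubation; data scaled to 57 uM ketoconazole as 100% inhibition.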

The target is the same in test [14]. The experiment in a line: qHTS Assay for Activators of Cytochrome P450 3A4 (AID 885; active means well fitted curve in the direction sought with a large enough effect; an effect the other way counts as inactive or inconclusive; further: nearly all actives have a fitted effect of over 65% in size; further: potency means the concentration at half of the fitted maximal effect). Particulars: recombinant CYP3A4, Luciferin-PPXE luminescence, 60 min; series mostly up to 57.1 µM. The essentials: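 Luminescent readout of luciferin formed from 25 uM Luciferin-PPXE (KM level) by 20 nM CYP3A4 in 200 mM KPO4, with 60 min NADPH-driven reaction at room temperature after 10 min compound exposure. Ketoconazole (57 uM) defined 100% inhibition.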

Test [15] is described as follows: qHTS Assay for Identification of Small Molecule Agonists for Hypoxia Response Element Signaling Pathway (AID 914; active means well fitted activation curve with a large enough effect in the signal ratio, with a control signal flat, not every such curve was filed as active; the % refers to the signal ratio; further: % of control where 0% means no effect). The settings on record: ME-180 (cervical carcinoma) HRE-bla reporter, beta-lactamase ratio, CoCl2, 17 h; activation: stronger effect = higher value. An outline of the steps: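 Read-out: CCF4 FRET ratio of 460nm to 530nm emission (excitation 405nm) after 2.5 hours at room temperature, taken from HRE-bla ME-180 cells that had been exposed to compound and EC50 CoCl2 for 17 hours.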

The target in test [16] is Cytochrome P450 2D6 (Homo sapiens) (UniProt P10635). The test is described as follows: qHTS Assay for Inhibitors and Substrates of Cytochrome P450 2D6 (AID 891; active means well fitted curve in the direction sought with a large enough effect; an effect the other way counts as inactive or inconclusive; further: potency means the concentration at half of the fitted maximal effect; nearly all actives have a fitted effect of over 60% in size). The settings on record: recombinant CYP2D6, luciferin-ME EGE luminescence; series mostly up to 57.1 µM. An outline of the steps:
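Luminescent read-out of luciferin formed by 5 nM human CYP2D6 demethylating 30 uM Luciferin-ME EGE (Km level) over 60 min at room temperature after NADPH regeneration addition. Data normalized to full inhibition by 1.43 uM quinidine.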

The mark [17] stands for this setting: measured here: cell count channel max response.
[18] abbreviates: measured here: lipid channel max response.

Records with an inconclusive call do not appear. The source made the active and inactive calls. Unless noted, the call rests on the fitted dose curve; in most records, active means well fitted curve in either direction with a large enough effect (not every such curve was filed as active); inconclusive means small, poorly fitted or top-dose-only effect, or another doubt; inactive means flat fitted curve, though single readings scatter.

Sequence of Cytochrome P450 3A4 (Homo sapiens) (P08684 whole entry, looked up): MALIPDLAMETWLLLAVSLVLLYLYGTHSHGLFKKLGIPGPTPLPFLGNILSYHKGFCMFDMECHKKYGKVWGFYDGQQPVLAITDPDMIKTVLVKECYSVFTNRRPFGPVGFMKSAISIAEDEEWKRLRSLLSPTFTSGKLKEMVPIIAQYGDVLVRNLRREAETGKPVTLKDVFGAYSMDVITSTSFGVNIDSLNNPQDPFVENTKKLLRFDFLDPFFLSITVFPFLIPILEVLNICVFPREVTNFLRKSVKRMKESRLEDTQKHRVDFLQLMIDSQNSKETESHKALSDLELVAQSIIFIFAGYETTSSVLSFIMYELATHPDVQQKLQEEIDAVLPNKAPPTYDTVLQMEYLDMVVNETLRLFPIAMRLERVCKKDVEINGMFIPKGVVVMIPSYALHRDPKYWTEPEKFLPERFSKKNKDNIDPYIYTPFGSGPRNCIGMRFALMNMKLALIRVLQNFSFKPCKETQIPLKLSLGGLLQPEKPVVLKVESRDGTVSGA
Sequence of Cytochrome P450 1A2 (Homo sapiens) (P05177 whole entry, looked up): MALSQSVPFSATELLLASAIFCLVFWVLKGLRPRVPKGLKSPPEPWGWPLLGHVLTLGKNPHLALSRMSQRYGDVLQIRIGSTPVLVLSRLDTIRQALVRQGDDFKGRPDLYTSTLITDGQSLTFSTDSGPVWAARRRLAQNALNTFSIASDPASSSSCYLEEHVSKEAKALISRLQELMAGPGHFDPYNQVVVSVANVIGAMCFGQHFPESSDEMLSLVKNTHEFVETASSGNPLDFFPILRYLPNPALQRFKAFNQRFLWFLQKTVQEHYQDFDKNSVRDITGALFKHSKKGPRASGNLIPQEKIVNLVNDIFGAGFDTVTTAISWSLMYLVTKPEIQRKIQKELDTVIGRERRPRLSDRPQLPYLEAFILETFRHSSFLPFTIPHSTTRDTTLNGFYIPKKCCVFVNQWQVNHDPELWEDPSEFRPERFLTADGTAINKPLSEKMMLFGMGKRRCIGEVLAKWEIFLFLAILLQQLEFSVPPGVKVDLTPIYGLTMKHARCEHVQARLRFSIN
Sequence of 3',5'-cyclic-AMP phosphodiesterase 4B (Homo sapiens) (Q07343 whole entry, looked up): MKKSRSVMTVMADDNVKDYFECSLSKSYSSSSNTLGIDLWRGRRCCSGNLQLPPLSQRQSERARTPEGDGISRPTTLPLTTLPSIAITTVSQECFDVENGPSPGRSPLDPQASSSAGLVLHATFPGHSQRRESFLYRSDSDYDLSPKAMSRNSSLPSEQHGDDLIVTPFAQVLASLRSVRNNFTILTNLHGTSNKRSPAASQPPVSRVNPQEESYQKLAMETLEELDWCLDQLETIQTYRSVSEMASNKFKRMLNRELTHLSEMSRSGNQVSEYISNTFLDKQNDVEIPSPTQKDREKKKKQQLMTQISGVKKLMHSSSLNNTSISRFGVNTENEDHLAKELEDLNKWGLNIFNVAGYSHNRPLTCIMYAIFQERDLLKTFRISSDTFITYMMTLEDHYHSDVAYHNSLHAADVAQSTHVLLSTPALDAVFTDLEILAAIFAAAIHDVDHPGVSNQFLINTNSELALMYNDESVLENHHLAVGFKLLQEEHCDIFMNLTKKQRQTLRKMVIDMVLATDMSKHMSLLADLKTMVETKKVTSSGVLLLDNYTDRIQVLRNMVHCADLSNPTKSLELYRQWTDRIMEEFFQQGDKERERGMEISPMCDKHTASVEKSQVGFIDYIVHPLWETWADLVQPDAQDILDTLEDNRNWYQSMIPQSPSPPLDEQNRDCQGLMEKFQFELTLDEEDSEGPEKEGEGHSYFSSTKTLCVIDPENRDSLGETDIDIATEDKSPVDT
Sequence of Lysosomal acid glucosylceramidase (Homo sapiens) (P04062 whole entry, looked up): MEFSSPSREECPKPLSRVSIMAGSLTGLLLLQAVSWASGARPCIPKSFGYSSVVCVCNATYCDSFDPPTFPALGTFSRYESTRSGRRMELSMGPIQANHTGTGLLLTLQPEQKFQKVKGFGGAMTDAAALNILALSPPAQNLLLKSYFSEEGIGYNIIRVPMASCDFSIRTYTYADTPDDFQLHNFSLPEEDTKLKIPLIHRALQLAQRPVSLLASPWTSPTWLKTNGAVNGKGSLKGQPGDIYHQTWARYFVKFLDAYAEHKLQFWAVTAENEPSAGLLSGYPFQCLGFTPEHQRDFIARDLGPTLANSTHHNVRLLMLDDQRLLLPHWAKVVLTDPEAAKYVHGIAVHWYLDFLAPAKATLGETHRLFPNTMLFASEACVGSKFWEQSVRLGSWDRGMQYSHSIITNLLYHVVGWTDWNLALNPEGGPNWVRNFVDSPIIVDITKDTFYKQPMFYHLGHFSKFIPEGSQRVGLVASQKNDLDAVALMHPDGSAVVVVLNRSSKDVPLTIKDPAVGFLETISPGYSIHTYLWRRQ
Sequence of Glucocorticoid receptor (Homo sapiens) (P04150 whole entry, looked up, the tested form may be a part): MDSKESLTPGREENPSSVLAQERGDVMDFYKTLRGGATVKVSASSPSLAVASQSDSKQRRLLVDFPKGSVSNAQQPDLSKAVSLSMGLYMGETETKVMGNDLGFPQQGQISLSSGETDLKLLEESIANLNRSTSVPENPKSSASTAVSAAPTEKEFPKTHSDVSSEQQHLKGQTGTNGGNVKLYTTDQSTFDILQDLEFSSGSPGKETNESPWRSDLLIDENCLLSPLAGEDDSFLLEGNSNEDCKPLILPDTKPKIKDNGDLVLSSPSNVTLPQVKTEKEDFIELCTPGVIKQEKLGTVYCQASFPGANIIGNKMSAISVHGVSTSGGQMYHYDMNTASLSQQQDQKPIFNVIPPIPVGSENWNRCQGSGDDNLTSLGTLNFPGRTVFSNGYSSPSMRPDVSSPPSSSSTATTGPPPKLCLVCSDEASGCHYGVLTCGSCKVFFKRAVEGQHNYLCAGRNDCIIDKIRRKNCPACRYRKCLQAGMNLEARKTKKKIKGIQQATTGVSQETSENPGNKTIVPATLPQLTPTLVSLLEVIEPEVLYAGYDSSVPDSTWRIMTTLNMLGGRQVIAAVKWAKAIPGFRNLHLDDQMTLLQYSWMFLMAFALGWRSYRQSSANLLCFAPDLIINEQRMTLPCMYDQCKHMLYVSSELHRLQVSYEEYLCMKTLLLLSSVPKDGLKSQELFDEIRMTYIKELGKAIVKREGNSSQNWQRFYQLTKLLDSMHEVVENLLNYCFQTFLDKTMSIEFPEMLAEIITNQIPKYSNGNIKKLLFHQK
Sequence of Cytochrome P450 2D6 (Homo sapiens) (P10635 whole entry, looked up): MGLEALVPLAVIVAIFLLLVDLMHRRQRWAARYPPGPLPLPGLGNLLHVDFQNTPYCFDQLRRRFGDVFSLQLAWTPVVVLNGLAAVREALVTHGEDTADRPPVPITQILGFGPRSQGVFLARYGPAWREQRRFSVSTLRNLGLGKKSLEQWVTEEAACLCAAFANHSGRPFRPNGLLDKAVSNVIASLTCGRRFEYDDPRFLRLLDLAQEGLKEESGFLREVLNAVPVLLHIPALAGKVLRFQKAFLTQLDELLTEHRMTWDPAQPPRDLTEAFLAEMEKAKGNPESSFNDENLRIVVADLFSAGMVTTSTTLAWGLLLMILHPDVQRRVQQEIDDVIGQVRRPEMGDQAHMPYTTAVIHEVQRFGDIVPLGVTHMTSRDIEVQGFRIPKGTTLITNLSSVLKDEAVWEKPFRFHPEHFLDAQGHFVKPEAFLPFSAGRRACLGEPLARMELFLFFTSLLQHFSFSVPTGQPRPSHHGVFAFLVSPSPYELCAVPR
Sequence of Cytochrome P450 2C19 (Homo sapiens) (P33261 whole entry, looked up): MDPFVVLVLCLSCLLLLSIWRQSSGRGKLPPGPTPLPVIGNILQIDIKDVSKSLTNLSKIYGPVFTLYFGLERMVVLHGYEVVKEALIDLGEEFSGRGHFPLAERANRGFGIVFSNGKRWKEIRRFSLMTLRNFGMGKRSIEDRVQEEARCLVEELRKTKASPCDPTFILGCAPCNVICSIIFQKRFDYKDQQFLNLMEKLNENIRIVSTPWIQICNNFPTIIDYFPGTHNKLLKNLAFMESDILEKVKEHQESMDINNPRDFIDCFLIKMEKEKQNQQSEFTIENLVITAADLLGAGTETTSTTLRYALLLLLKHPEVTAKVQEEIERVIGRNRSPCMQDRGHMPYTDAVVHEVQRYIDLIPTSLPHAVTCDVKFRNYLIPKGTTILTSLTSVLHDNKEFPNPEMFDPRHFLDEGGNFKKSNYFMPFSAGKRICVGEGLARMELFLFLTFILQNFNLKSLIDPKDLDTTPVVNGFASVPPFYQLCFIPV
Sequence of Cytochrome P450 2C9 (Homo sapiens) (P11712 whole entry, looked up): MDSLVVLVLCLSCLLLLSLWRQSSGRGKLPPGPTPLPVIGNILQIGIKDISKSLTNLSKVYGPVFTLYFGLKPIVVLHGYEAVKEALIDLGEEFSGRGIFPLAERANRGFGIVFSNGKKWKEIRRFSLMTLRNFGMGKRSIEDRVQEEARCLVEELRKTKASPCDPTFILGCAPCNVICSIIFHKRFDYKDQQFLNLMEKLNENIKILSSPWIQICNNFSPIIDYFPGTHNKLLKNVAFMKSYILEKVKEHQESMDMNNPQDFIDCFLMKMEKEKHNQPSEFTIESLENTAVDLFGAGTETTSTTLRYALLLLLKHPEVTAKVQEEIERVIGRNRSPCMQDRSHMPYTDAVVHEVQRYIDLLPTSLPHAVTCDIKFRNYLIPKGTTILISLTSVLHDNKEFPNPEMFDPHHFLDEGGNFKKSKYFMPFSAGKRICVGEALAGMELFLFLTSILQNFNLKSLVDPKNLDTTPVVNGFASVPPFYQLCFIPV

Regarding `Cc1noc(C)c1C(=O)N1CCC2(CCCN(C(=O)NC(C)C)C2)CC1`, the Potency in test [1] was > 11.4 µM (inactive); in [6] it was > 46 µM (inactive). Further, the figures for the activity change, negative = inhibition in test [2], in test [4] and in test [11] were 10.5% (inactive), 8.68% (inactive) and 6.76% (inactive), respectively. For the same molecule, the Potency entry in test [3], in [8], in [9], in [10] and in test [12] was “inactive” each time. In test [5], the activity, negative = inhibition is -2.07% (inactive). The molecule was classed as inactive in test [7]. Besides, the max response in test [11] (setting [17]) was determined as 0.437%; in [11] (setting [18]), 10.1%.
For the molecule `O=C(c1cc(C(F)(F)F)cc(C(F)(F)F)c1)N1CCC[C@@]2(CCN(Cc3nccs3)C2)C1`, the Potency was > 11.4 µM (inactive) in [1], 20 µM (active) in test [3], > 46 µM (inactive) in test [6] and 3.16 µM (active) in test [13]. Moreover, the values for the activity change, negative = inhibition in [2], in test [4] and in test [11] were 4.84% (inactive), -21.5% (inactive) and 1.58% (inactive), respectively. Besides, the activity, negative = inhibition in test [5] was -3.68% (inactive). Moreover, the outcome in test [7] was inactive. The Potency result in test [8], in [14] and in test [12] was “inactive” throughout. Moreover, the values for the max response in test [11] (setting [17]) and in test [11] (setting [18]) were 26% and 28.9%, respectively.
In the case of `O=C(Oc1ccccc1)N1CCC2(CC1)CCN(c1ncccn1)CC2`, the results for the Potency in [1], in test [6] and in [14] were > 11.4 µM (inactive), > 46 µM (inactive) and 6.31 µM (active), respectively. The activity change, negative = inhibition in test [2] is 3.96% (inactive); in test [4], -8.96% (inactive); in test [11] it was 2.83% (inactive). Further, the Potency entry in [3], in test [8], in [13] and in test [12] was “inactive” each time. Further, the activity, negative = inhibition in test [5] is -1.88% (inactive). Besides, the molecule was classed as inactive in test [7]. The activation in test [15] is 2.8% (inactive). Also, the max response is -3.54% in test [11] (setting [17]) and 1.32% in test [11] (setting [18]).
On to `COCC(=O)N1CCC2(CC1)CN(C(c1ccccc1)c1ccccc1)C2`, for which the Potency in test [1] is > 11.4 µM (inactive); in test [6], > 46 µM (inactive); in [14] it was 25.1 µM (active); in [16], 2.51 µM (active). The activity change, negative = inhibition is 3.82% (inactive) in test [2], 11.6% (inactive) in test [4] and 2.84% (inactive) in test [11]. For the same molecule, the Potency result in test [3], in test [8], in [13] and in [12] was “inactive” throughout. For the same molecule, in test [5], the activity, negative = inhibition is -8.6% (inactive). In addition, the outcome in test [7] was inactive. Also, the max response in test [11] (setting [17]) is -11.5%; in test [11] (setting [18]) it was -6.58%.
In the case of `Cc1noc(C)c1C(=O)N1CCC[C@@]2(CCN(c3ccccc3)C2)C1`, the Potency in test [1] is > 11.4 µM (inactive); in [3], 25.1 µM (active); in [6], > 46 µM (inactive). The activity change, negative = inhibition is -7.05% (inactive) in [2], -18.1% (inactive) in test [4] and -2.45% (inactive) in test [11]. The activity, negative = inhibition in [5] was 3.26% (inactive). Besides, the molecule was called inactive in [7]. For the same molecule, the Potency result in [8], in test [14] and in [12] was “inactive” throughout. Also, the values for the max response in [11] (setting [17]) and in [11] (setting [18]) were 13.4% and 14.8%, respectively.
